# Source: article PMC7862700, “An all-to-all approach to the identification of sequence-specific readers for epigenetic DNA modifications on cytosine”
# Key:
# Experiment in all cases: DAPPL (digital affinity profiling via proximity ligation, sequencing); 10 mM Tris-HCl pH 7.5, 50 mM NaCl, 1 mM DTT, 4% glycerol, room temperature, 30 min; GST-TFs on glutathione beads, 16-mer random dsDNA library, 0.1% formaldehyde crosslink after washing; high values mean tight binding
# Settings in all cases: protein: recombinant; tags: N-terminal GST; dsDNA, one strand shown
# ELK1 = target: T1, ELK1 (Homo sapiens, UniProt P19419 1-428)
# T1 sequence: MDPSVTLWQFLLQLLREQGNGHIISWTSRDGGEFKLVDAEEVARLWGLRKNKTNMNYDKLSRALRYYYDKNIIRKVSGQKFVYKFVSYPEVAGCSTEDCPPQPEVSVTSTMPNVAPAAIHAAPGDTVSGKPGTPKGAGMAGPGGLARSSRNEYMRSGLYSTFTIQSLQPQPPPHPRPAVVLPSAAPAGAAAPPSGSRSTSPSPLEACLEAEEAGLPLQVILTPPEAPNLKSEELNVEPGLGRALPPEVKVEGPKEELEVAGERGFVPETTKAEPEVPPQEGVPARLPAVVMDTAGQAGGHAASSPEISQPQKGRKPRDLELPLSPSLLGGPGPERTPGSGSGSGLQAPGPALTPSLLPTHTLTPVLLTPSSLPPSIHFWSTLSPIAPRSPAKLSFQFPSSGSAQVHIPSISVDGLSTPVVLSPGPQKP
# In short: (§1)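 GST fusions of human transcription factors were expressed in yeast and captured with glutathione beads. Once given DNA barcodes and pooled alongside a tag-only sample, they were incubated for 30 min at room temperature with 200 nmole of a random double-stranded 16-mer DNA library in Tris/NaCl/DTT/glycerol buffer, then washed, crosslinked (0.1% formaldehyde), proximity-ligated, PCR-amplified and sequenced on an Illumina NextSeq500. The binding signal of each hexamer is its read frequency for a factor divided by its frequency for the tag-only sample.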
# ERG = target: T2, ERG (Homo sapiens, UniProt P11308 1-479)
# T2 sequence: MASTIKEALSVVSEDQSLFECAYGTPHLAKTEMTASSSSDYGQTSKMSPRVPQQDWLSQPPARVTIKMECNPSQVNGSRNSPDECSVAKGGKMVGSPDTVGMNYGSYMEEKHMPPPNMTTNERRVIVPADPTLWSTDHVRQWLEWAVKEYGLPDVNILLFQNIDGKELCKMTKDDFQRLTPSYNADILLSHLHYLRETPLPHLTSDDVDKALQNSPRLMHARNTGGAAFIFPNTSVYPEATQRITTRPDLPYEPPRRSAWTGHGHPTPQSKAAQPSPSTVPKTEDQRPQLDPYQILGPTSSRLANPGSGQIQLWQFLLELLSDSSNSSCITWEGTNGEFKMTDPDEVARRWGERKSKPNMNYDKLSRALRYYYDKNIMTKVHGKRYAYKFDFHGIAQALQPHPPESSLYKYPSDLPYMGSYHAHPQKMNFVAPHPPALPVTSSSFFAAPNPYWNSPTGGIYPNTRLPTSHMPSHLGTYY
# In short: as §1
# ELF1 = ELF1 (Homo sapiens, UniProt P32519 1-619)
# Sequence of ELF1 (P32519 whole entry): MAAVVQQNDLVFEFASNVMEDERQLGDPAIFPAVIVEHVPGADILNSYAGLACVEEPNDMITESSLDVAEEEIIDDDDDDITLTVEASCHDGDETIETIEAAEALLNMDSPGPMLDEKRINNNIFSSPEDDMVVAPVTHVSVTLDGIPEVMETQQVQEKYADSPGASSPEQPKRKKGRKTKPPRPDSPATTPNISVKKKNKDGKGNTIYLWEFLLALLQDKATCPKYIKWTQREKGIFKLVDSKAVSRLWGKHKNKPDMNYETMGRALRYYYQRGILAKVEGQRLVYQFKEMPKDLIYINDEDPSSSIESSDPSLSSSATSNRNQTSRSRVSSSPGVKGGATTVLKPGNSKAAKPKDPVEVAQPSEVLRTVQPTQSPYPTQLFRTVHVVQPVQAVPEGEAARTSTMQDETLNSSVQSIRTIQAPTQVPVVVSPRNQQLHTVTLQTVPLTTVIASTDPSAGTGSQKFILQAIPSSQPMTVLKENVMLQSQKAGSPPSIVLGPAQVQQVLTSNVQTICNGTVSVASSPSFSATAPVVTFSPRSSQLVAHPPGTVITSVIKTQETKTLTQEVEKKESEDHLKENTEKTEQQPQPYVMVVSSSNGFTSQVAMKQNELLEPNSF
# In short: as §1
# EHF = target: T3, EHF (Homo sapiens, UniProt Q9NZC4 1-300)
# T3 sequence: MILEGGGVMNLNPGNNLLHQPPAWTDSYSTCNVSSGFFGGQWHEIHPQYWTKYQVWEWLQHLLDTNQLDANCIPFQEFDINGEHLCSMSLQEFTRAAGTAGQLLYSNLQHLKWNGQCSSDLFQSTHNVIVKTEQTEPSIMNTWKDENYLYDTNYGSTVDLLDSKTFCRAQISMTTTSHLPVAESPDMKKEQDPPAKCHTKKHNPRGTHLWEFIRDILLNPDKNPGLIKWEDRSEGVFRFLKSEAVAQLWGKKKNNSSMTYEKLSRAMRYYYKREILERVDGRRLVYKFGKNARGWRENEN
# In short: as §1
# SPIB = SPIB (Homo sapiens, UniProt Q01892 1-262)
# Sequence of SPIB (Q01892 whole entry): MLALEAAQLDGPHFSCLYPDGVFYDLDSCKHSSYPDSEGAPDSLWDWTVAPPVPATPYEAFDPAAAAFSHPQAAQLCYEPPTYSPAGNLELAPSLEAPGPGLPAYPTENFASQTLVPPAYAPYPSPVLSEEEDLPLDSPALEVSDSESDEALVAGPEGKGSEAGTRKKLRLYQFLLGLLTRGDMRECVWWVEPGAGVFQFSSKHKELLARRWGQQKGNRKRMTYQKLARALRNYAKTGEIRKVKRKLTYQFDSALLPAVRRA
# In short: as §1
# ELK3 = target: T4, ELK3 (Homo sapiens, UniProt P41970 1-407)
# T4 sequence: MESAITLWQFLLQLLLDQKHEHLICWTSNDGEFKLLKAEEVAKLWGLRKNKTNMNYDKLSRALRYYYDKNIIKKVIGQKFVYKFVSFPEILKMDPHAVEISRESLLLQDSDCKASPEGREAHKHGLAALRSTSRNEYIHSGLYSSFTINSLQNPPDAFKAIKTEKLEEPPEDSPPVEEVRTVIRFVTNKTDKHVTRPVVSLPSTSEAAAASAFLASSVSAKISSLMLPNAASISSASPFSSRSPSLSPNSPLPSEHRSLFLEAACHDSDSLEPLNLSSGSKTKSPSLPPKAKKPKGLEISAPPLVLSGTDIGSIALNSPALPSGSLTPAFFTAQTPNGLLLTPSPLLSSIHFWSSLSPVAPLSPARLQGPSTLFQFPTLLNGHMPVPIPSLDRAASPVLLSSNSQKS
# In short: as §1
# FEV = target: T5, FEV (Homo sapiens, UniProt Q99581 1-238)
# T5 sequence: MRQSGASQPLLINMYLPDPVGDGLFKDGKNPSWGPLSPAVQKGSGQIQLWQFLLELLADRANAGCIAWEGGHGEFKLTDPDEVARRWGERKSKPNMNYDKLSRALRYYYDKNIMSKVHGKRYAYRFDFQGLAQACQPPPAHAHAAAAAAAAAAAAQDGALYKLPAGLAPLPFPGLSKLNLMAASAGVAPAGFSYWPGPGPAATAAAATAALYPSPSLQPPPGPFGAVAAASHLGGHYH
# In short: as §1
# ETV5 = ETV5 (Homo sapiens, UniProt P41161 1-510)
# Sequence of ETV5 (P41161 whole entry): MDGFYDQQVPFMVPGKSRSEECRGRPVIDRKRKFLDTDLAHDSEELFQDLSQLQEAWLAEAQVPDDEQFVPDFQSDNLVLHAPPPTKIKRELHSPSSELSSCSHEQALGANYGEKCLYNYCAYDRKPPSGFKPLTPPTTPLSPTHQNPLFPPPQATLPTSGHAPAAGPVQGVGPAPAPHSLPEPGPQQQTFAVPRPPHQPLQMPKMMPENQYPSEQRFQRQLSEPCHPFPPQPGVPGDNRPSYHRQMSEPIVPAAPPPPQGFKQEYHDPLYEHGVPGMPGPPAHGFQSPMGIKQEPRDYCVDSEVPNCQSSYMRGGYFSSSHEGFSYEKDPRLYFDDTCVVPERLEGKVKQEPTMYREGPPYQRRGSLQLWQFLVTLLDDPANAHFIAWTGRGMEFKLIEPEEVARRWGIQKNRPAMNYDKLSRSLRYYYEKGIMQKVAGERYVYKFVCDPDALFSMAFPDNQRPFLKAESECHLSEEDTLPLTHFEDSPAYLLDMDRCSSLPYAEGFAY
# In short: as §1
# ELK4 = target: T6, ELK4 (Homo sapiens, UniProt P28324-2 1-405)
# T6 sequence: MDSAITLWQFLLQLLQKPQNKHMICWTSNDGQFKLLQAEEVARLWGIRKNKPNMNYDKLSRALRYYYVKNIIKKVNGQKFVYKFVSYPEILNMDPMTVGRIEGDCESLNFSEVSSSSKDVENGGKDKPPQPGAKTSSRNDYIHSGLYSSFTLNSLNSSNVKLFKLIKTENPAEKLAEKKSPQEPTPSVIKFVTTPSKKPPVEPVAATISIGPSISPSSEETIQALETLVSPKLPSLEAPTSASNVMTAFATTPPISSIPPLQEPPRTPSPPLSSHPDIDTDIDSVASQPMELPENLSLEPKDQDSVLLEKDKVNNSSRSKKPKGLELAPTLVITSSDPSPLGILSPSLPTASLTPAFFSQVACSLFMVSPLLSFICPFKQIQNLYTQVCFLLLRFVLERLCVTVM
# In short: as §1
# ETV1 = ETV1 (Homo sapiens, UniProt P50549 1-477)
# Sequence of ETV1 (P50549 whole entry): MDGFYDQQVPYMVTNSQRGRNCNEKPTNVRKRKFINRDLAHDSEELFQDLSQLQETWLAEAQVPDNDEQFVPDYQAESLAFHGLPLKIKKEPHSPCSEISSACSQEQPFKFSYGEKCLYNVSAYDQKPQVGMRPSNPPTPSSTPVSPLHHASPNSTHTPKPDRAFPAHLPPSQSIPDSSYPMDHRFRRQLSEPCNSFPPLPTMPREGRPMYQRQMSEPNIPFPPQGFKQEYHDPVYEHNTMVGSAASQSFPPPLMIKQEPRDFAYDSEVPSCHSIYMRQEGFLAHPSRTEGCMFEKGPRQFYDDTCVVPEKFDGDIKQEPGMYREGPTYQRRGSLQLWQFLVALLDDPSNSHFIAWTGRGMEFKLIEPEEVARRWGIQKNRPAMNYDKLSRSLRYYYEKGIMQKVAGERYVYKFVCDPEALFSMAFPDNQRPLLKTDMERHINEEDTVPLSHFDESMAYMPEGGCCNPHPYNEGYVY
# In short: as §1
# ERF = target: T7, ERF (Homo sapiens, UniProt P50548 1-548)
# T7 sequence: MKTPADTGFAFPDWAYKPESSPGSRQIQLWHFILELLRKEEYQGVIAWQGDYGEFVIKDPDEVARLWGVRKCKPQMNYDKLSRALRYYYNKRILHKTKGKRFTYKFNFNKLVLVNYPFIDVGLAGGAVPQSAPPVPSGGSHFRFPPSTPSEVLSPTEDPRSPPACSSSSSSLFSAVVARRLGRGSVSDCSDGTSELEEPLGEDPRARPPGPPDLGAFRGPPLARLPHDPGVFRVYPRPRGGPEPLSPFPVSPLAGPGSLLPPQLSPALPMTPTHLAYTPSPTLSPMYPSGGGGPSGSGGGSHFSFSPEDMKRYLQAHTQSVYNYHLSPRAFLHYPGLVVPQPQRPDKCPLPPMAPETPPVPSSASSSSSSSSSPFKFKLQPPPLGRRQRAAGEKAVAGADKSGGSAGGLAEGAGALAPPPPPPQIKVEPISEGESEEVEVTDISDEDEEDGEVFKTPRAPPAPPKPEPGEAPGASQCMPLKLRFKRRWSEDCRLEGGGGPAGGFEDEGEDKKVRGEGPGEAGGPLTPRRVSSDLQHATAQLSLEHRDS
# In short: as §1
# ETV3L = target: T8, ETV3L (Homo sapiens, UniProt Q6ZN32 1-361)
# T8 sequence: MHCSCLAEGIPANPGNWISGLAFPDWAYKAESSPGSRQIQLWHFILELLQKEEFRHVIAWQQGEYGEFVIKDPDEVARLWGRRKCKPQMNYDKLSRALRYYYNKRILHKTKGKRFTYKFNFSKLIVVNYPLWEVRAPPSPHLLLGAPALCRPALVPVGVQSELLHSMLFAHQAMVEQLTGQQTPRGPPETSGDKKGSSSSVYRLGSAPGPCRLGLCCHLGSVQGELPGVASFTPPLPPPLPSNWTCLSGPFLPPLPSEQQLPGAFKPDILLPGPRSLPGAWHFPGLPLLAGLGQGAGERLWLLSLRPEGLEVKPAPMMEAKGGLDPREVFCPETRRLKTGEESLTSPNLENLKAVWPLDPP
# In short: as §1
# ETS2 = target: T9, ETS2 (Homo sapiens, UniProt P15036 1-469)
# T9 sequence: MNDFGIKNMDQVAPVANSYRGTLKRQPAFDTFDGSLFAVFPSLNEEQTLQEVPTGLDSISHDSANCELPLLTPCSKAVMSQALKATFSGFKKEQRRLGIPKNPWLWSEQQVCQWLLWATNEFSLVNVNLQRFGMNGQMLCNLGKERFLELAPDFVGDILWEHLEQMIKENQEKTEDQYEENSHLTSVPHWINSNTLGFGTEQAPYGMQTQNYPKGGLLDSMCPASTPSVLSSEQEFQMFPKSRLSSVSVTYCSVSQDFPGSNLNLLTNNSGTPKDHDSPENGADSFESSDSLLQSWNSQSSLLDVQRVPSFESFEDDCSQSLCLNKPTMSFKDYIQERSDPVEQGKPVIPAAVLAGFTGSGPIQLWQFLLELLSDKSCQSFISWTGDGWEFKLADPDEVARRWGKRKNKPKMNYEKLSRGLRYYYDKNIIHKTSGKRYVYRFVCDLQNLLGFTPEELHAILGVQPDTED
# In short: as §1
# SPDEF = target: T10, SPDEF (Homo sapiens, UniProt O95238 1-335)
# T10 sequence: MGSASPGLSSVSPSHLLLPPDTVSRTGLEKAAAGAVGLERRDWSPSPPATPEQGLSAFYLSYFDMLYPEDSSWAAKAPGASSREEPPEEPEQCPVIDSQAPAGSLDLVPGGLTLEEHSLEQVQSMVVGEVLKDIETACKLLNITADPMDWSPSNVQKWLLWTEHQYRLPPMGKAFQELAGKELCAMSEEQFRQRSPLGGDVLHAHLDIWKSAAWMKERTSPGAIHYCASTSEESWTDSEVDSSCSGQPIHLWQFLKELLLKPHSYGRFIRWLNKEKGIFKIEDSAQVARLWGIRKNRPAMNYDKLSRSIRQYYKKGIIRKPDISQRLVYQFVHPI
# In short: as §1
# ETV3 = target: T11, ETV3 (Homo sapiens, UniProt P41162-2 1-143)
# T11 sequence: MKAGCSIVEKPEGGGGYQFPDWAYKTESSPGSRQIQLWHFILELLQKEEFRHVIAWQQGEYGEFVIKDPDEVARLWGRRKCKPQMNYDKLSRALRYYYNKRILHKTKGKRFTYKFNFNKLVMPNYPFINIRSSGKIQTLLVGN
# In short: as §1
# ETV6 = ETV6 (Homo sapiens, UniProt P41212 1-452)
# Sequence of ETV6 (P41212 whole entry): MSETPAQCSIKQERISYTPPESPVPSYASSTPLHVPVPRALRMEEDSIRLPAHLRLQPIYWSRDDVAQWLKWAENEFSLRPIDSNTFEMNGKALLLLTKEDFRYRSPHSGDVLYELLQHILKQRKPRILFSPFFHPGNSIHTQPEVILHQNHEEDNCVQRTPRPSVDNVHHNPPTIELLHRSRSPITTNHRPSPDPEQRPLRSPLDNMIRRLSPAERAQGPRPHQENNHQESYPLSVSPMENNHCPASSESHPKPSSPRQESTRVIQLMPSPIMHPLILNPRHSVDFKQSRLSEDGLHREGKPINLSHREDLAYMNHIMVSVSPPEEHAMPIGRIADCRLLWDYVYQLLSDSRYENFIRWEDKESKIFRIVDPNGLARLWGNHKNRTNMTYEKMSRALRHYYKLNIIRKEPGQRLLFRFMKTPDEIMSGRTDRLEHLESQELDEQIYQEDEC
# In short: as §1
sequence,measurement,setting,value
CGACTG,binding signal,ELK1,"1.13 fold enrichment (6-mer frequency, TF over GST control)"
same,binding signal,ERG,"1.05 fold enrichment (6-mer frequency, TF over GST control)"
same,binding signal,ELF1,"1.08 fold enrichment (6-mer frequency, TF over GST control)"
same,binding signal,EHF,"1.02 fold enrichment (6-mer frequency, TF over GST control)"
same,binding signal,SPIB,"1.05 fold enrichment (6-mer frequency, TF over GST control)"
same,binding signal,ELK3,"1.02 fold enrichment (6-mer frequency, TF over GST control)"
same,binding signal,FEV,"1.1 fold enrichment (6-mer frequency, TF over GST control)"
same,binding signal,ETV5,"1.06 fold enrichment (6-mer frequency, TF over GST control)"
same,binding signal,ELK4,"1.22 fold enrichment (6-mer frequency, TF over GST control)"
same,binding signal,ETV1,"1.13 fold enrichment (6-mer frequency, TF over GST control)"
same,binding signal,ERF,"1.17 fold enrichment (6-mer frequency, TF over GST control)"
same,binding signal,ETV3L,"1.07 fold enrichment (6-mer frequency, TF over GST control)"
same,binding signal,ETS2,"1.08 fold enrichment (6-mer frequency, TF over GST control)"
same,binding signal,SPDEF,"1.06 fold enrichment (6-mer frequency, TF over GST control)"
same,binding signal,ETV3,"1.05 fold enrichment (6-mer frequency, TF over GST control)"
same,binding signal,ETV6,"1.02 fold enrichment (6-mer frequency, TF over GST control)"
